Values joined by “and” are separate entries in the source; they are usually repeats but may differ in a detail not shown here. Equal entries are not always repeated. The whole screen tested about 300,000 compounds, of which about 37,000 (12%) were called active. Rule as the data show it: active = max response mostly above about 13% (no sharp cut-off); inactive = mostly below about 14%. Many of the other results were omitted from the sample, so actives are more common in it than they were.

This test can be described thus: Cycloheximide Counterscreen for Small Molecule Inhibitors of Shiga Toxin. Also: read at 38.3 µM for the half of the compounds with a filed dose; 0% is about no effect. As to conditions: cell reporter, cycloheximide protein synthesis inhibition counterscreen; stronger effect = higher value.
Consider `COc1cccc(N(C(=O)CNC(=O)c2ccco2)C(C(=O)NC2CCCCC2)c2cccnc2)c1` (centres undefined), for which the max response was -2.98% (inactive).
Under `O=C(c1ccccc1)N1CCN(C(=O)c2cc3nc(-c4ccccc4)cc(C(F)(F)F)n3n2)CC1` stands -1.97% (inactive); under `CCCCOC(=O)CCCc1ccc([N+](=O)[O-])cc1[N+](=O)[O-]`, -1.18% (inactive); under `COC(=O)Cn1cc(C(=O)c2cccs2)c2ccccc21`, -0.264% (inactive).
Consider `COc1ccc(N2CC(C(=O)NCCS(=O)(=O)N3CCN(c4ccccc4)CC3)CC2=O)cc1` (centres undefined), for which the max response was 5.23% (inactive).
Take `CC(C)COC(=O)c1ccc(NC(=O)C2C3C=CC(C3)C2C(=O)O)cc1` (centres undefined): the max response was 29% (active).
Under `O=C(Nc1ccccc1N1CCOCC1)c1csc2c1CCCC2` stands 8.7% (inactive); under `O=C(Oc1ccc(F)cc1)N1CCOCC1`, -1.5% (inactive); under `N#Cc1nc(Cc2ccccc2)oc1NCCc1ccccc1`, 39.2% (active).
Under `CSc1ccc(S(=O)(=O)N2CCC(C(=O)NCc3ccncc3)CC2)cc1` stands -2.48% (inactive); under `c1ccc2c(c1)C(=NC1CCCCC1)NC2=NC1CCCCC1`, -4.35% (inactive); under `COc1ccc(-c2oc(/N=C/N3CCCC3)c(C#N)c2-c2ccc(OC)cc2)cc1`, -5.61% (inactive).
As for `CCN(CC)CCCNC(=O)COc1ccc2oc3c(c2c1)CCCC3`, the figure is -5.99% (inactive); as for `CC(=O)N1CCN(CC(=O)Nc2ccc(C)c(F)c2)CC1`, -6.08% (inactive).
For the compound `CCOc1ccc2nc(N(CCN(C)C)C(=O)c3ccc4ccccc4c3)sc2c1`, the max response was 8.51% (inactive).
Under `Cc1ccc2c(N)c(C(=O)c3ccccc3)sc2n1` stands 29% (active); under `O=C(Nc1ccc(Br)cc1)c1cc(S(=O)(=O)Nc2ccccn2)ccc1Cl`, 0.597% (inactive); under `N#Cc1c(NC(=O)C2CCCO2)sc2c1CCCCC2` (centres undefined), 48.6% (active).
Under `COc1ccc(N(C(=O)c2snc(C(N)=O)c2N)C(C(=O)NC2CCCC2)c2ccc(C)o2)c(OC)c1` (centres undefined) stands -6.04% (inactive).
In the case of `CC(C)c1nnc(NC(=O)C2CC(=O)N(CCc3ccc(F)cc3)C2)s1` (centres undefined), the max response was -6.02% (inactive).
As to `O=C(c1cc2nc(-c3ccccc3)cc(-c3ccccc3)n2n1)N1CCC2(CC1)OCCO2`, the max response was 3.88% (inactive).
Under `FC(F)(F)c1cccc(-c2cc3ccccc3nc2N2CCCC2)c1` stands 3.78% (inactive); under `Cn1nc(C(F)(F)F)cc1C(=O)O`, -2.03% (inactive).
As for `C=CCSc1nc2ccccc2[nH]1`, the figure is 12.4% (inactive).
Turning to `COc1cc(/C=N/O)cc(Br)c1OS(=O)(=O)c1ccc(C)cc1`, the max response is 1.45% (inactive).
As for `c1ccc(CN=C2Nc3ccccc3CS2)nc1`, the figure is 36.1% (active).
Under `COc1cccc2cc(-c3cc(=O)oc4cc(C)c(O)cc34)oc12` stands 8.46% (inactive); under `CN(C)CCCN(C(=O)c1ccc(S(=O)(=O)N2CCCCCC2)cc1)c1nc2ccc(Br)cc2s1`, 11.5% (active).
Under `Cc1cc(C)cc(OCC(=O)NNC(=O)c2cc3ccccc3oc2=O)c1` stands 24.7% (active); under `CN(CC(=O)Nc1c(Cl)cccc1Cl)C(=O)c1ccncc1`, -0.763% (inactive); under `O=C(Nc1ccc(-n2cccn2)cc1)C1CCN(Cc2ccsc2)CC1`, 1.46% (inactive).
As to `Nc1nnnn1CC(=O)N/N=C/c1ccc(-c2cccc(Cl)c2)o1`, the max response is 12.6% (inactive).
Under `COc1cccc(N2C(=O)CN(Cc3ccccc3)C2=S)c1` stands -1.8% (inactive); under `Cc1onc(-c2ccccc2)c1C(=O)N1CCN(S(=O)(=O)c2ccccc2C(F)(F)F)CC1`, 10.2% (inactive).
As for `C[C@@H](NC(=O)[C@@H]1Cc2ccccc2CN1)C(=O)NC1CCCC1`, the figure is -1.91% (inactive); as for `Fc1ccc(/C=N/Nc2nc(-c3cccnc3)nc3ccccc23)cc1`, 46.2% (active).
With `Cc1c(C)c(C)c(S(=O)(=O)NCCc2ccccn2)c(C)c1C`, the max response was -3.58% (inactive).
As for `CC(C)c1ccc(/C=C2\NC(=O)NC2=O)cc1`, the figure is 18.8% (active); as for `O=C(CSc1nc2ccccc2[nH]1)c1cccs1`, 47.2% (active); as for `Cc1ccccc1OCC(=O)NNC(=O)c1cc(S(=O)(=O)N(C)C)ccc1N1CCCC1`, -2.55% (inactive).
Take `O=C1OCCN1C(=O)[C@H]1[C@H](c2ccc(F)cc2)C(c2ccccc2)=NN1c1ccc(Br)cc1`: the max response was 5.32% (inactive).
Under `O=c1[nH]c(CN2CCN(S(=O)(=O)c3ccc4c(c3)OCCO4)CC2)nc2sc3c(c12)CCCC3` stands -1.21% (inactive); under `O=[N+]([O-])c1ccc(O)c(/C=N/Nc2ccccc2[N+](=O)[O-])c1`, 15.6% (active).
For `Cc1ccc(OCCCC(=O)N2CCOCC2)c(C)c1`, the max response is 51.4% (active).
Under `COc1ccc(C(=O)Nc2ccc(C3(C#N)CCCC3)cc2)cc1OC` stands 20.7% (active); under `CCN(CC)CCn1c(/N=C/c2cc(Br)ccc2O)nc2ccccc21`, 8.52% (inactive).
Under `CCN(CC)CCNC(=O)c1ccc(NS(=O)(=O)c2ccc3c(c2)OCCO3)cc1` stands 2.7% (inactive); under `COc1cc2cc(C(=O)N/N=C/c3cccc(OC)c3OC)[nH]c2cc1OC`, 0.0255% (inactive).
Under `C=CC(COCc1ccccc1)N(Cc1ccccc1)S(=O)(=O)c1ccccc1Br` (centres undefined) stands -2.35% (inactive) and 5.45% (inactive); under `O=C(NCCNc1ccccc1[N+](=O)[O-])c1ccccc1F`, 46.4% (active); under `CC(C)C[C@H](NC(=O)C1CCC(CNC(=O)[C@@H]2CCCN2C(=O)OC(C)(C)C)CC1)C(=O)O` (some centres undefined), 0.405% (inactive).
As to `C/C(=N/NC(=O)c1ccc(NC(=O)c2ccc(F)cc2)cc1)c1ccccc1`, the max response was 11% (inactive).
Under `COc1cc(/C=C/C(=O)OCC(=O)Nc2cccc(Oc3ccccc3)c2)ccc1O` stands 10.4% (inactive); under `COc1ccc(OC)c(CNC(=O)CCc2nc(-c3cccs3)no2)c1`, -2.6% (inactive).
As for `Cc1cccc2nc(CNc3ccc(F)cc3)cn12`, the figure is 33.7% (active).
Turning to `COc1ccc(-c2nc(N)ncc2-c2ccc(Cl)cc2)c(O)c1`, the max response was -1.99% (inactive).
Under `CNC(=O)n1ccc(C(=O)N2CCCCC2)n1` stands 1.48% (inactive).
As to `COc1ccc(C(CNC(=O)c2cc3c(s2)CCCC3)N2CCOCC2)cc1` (centres undefined), the max response is 5.2% (inactive).
Take `COc1cc(OC)c(C(=O)Nc2ccc(N(C)C)cc2)cc1OC`: the max response was 40.8% (active).
As for `CCOc1ccc(NC(=S)N2CCC(NC(=O)c3ccccc3)CC2)cc1`, the figure is -1.64% (inactive); as for `COc1ccc(C2CC(=O)NC(=O)C2)cc1`, 5.71% (inactive).
On to `Cc1cc(C(C)(C)C)n2nc(C)c(-c3ccccc3)c2n1`, for which the max response is -2.81% (inactive).
Consider `COc1ccccc1C(=O)Nc1nc2nc(-c3ccccc3)cc(=O)n2[nH]1`, for which the max response is 9.7% (inactive).
On to `CCC(C)(C)NC(=O)C(c1ccc(O)cc1)N(C(=O)Cn1nnc2ccccc21)c1ccc(NC(C)=O)cc1` (centres undefined), for which the max response was -2.51% (inactive).
Take `FC(F)Oc1ccc(NC(=S)NCc2ccco2)cc1Cl`: the max response is 11.2% (inactive).
As for `O=C(NCc1ccccn1)c1ccc2nc(-c3ccco3)c(-c3ccco3)nc2c1`, the figure is 0.719% (inactive); as for `N/C(=N\OC(=O)Nc1ccccc1)c1ccno1`, 24.5% (active).
As for `Brc1cccc(-c2nnc3n2CCC3)c1`, the figure is -1.45% (inactive).
As for `COc1ccc(CN(C)C(=S)Nc2ccc(Cl)cc2Cl)cc1`, the figure is -0.677% (inactive).
Turning to `COc1cccc(NC(=O)C2C(c3ccccc3)C2(Cl)Cl)c1` (centres undefined), the max response was 1.73% (inactive).
For `Cc1ccc(-c2cn3cc(C)ccc3n2)cc1`, the max response is -15.5% (inactive).
`O=C(O)/C=C/c1ccc2c(c1)OCCO2`: the max response was 5.58% (inactive).
For the compound `CCOC(=O)c1ccccc1C(=O)N1CCOCCOCCOCC1`, the max response is -3.37% (inactive).
Under `COc1ccc(C(O)(C2CCCCC2)C(CN2CCCC2)c2ccccc2)cc1` (centres undefined) stands -2.99% (inactive); under `CCOP(=O)(OCC)C(Nc1cccc(C)c1)c1ccc(F)cc1` (centres undefined), -1.31% (inactive); under `CC(C)c1ccc(S(=O)(=O)N2CCC3(CC2)OCCO3)cc1`, -1.14% (inactive).
As for `COc1cc(N=Cc2c(O)c3ccccc3oc2=O)c(OC)cc1Cl`, the figure is 0.554% (inactive); as for `Cc1c(NC(=O)Nc2ccccc2)cccc1[N+](=O)[O-]`, -0.54% (inactive); as for `Nc1c(-c2cccc(Cl)c2)cnn1-c1cccc([N+](=O)[O-])c1`, 17.2% (active).
Under `Cc1ccc(-c2nc3ccccc3[nH]2)cc1NC(=O)c1sc2ccccc2c1Cl` stands -0.874% (inactive); under `Cc1cccnc1CCNC(=O)C1CCC(=O)N(Cc2cccc(F)c2)C1` (centres undefined), -2.2% (inactive); under `COc1ccc(C(=O)COC(=O)c2ccc3ccccc3n2)cc1`, 20.4% (active).
With `COc1ccc(S(=O)(=O)/N=C2\C=C(NS(=O)(=O)c3ccccc3)C(=O)c3ccccc32)cc1`, the max response was 13.7% (inactive).
Under `Cc1cc(-c2ccc(/C=N/n3cnnc3)o2)c([N+](=O)[O-])cc1C` stands 12.6% (inactive); under `O=C(C[n+]1cc(-c2ccc(Cl)c(Cl)c2)n2c1CCC2)c1cccs1`, -1.98% (inactive).
For the compound `COc1ccc(-c2[nH]ncc2CN(C)Cc2c(C)n[nH]c2C)c(OC)c1`, the max response is -6.81% (inactive).
On to `COc1cc(SC#N)ccc1N=Cc1c(C)[nH]n(-c2ccc(C)cc2)c1=O`, for which the max response was -1.77% (inactive).
In the case of `CC(C(=O)NC1CCS(=O)(=O)C1)N1C(=O)/C(=C/c2ccc(Cl)cc2)SC1=S` (centres undefined), the max response is 16.6% (inactive).
Regarding `COc1ccc(CN(C)C(=O)CC(c2ccccc2)c2ccccc2)cc1`, the max response is -2.05% (inactive).
As for `O=C(NCCc1c[nH]c2ccccc12)C(=O)NCC1CCCO1` (centres undefined), the figure is -2.43% (inactive).
Under `Cc1ccc(C(=O)N/C(=C\c2cn(S(=O)(=O)N(C)C)c3ccccc23)C(=O)N2CCCC2)cc1` stands -4.36% (inactive).
As to `COc1ccc(N=C(C)c2sc3ccccc3c2O)cc1`, the max response was 43.2% (active).
Under `CC1CCN(c2ccc(C(=O)NCc3ccc4c(c3)OCO4)cc2[N+](=O)[O-])CC1` stands -5.58% (inactive); under `O=C(CCc1ccccc1)Nc1ccnn1C1CCN(Cc2ccc(OCCO)cc2)CC1`, -1.22% (inactive).
